# HepG2 viability: counter-screen for TGF-b inhibitors: cytotoxicity in HepG2 cells; actives 0.76% (n = 410,000); Potency, µM (titrated, usually from 46.1 µM), without a hit: at the highest dose activity change, negative = cytotoxicity, usual class: cytotoxic; HepG2 CAGA-GFP viability, ATP luminescence, 18 h; further: potency means the concentration at half of the fitted maximal effect
#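 HepG2 CAGA-GFP cells (1000/well, DMEM with 1% FBS) received compound, then TGF-beta at 500 pg/mL final, and were incubated 18 hours at 37 degrees C. Viability was read by CellTiter-Glo luminescence. Media-only wells were set as complete cell-killing and DMSO as no toxicity.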
# TDP1 block: TDP1 (human) enzyme inhibition | Q9NUW8 | recombinant TDP1, AlphaScreen DNA substrate cleavage | Potency, µM (doses to about 130 µM), inactives show top-dose activity change, negative = inhibition, hits mostly inhibitors | actives 0.28% (n = 350,000); further: potency means the concentration at half of the fitted maximal effect; on the % scale 0 is the no-effect control and ±100 the full control effect; nearly all actives have a fitted effect of over 40% in size
# Target sequence (Q9NUW8 whole entry, looked up): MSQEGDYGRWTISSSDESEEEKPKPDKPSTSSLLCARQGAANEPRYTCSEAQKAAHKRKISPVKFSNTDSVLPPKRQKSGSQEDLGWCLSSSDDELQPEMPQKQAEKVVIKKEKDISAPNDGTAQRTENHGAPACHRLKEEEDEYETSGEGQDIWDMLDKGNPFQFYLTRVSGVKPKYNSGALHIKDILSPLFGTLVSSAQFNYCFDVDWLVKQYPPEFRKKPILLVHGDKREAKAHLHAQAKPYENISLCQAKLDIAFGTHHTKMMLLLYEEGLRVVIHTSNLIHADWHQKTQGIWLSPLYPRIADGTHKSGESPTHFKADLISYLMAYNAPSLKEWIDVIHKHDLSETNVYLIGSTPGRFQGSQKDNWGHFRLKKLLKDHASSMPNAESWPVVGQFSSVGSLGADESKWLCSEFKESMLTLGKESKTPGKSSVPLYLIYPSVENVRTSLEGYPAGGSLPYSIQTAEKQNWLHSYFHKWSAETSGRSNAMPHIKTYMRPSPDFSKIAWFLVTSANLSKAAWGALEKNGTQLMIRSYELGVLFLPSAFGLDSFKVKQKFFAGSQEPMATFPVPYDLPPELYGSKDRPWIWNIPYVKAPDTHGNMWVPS
#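 Here, a 5' biotin and 3' phosphotyrosine-FITC DNA oligonucleotide reports Tdp1 activity: intact substrate bridges AlphaScreen beads, while cleavage leaves a 3' phosphate and drops signal. All incubations at room temperature.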
# IL1B secr inh: inhibitors of inflammasome signaling (IL-1 beta secretion) | activity change, % at 57.5 µM | AID 743279 | actives 4.7% (n = 360,000) | THP-1 LPS/ATP IL-1B secretion, AlphaLISA, 16 h; stronger effect = lower value; in the data active means activity change below about -50%; inconclusive means mostly about -30% to -49%; further: on the % scale 0 is the no-effect control and ±100 the full control effect
#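 Secreted IL-1B measured by AlphaLISA bead assay after 16 h compound exposure of THP-1 cells; compounds (final up to 57.5 uM) added 1 h before LPS (250 ng/mL) and ATP (1.25 mM) stimulation; lower signal means less secretion.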
# DT40 TDP1 CPT: growth inhibition of DT40 Tdp1-/-;hTDP1 cells with camptothecin (screen for TDP1 inhibitors); AID 686979; actives 12% (n = 420,000); chicken DT40 Tdp1-/-;hTDP1 cells + 20 nM CPT, ATP luminescence, 48 h; Potency, µM (top dose mostly 46.2 µM), without a hit: at the highest dose activity change, negative = growth inhibition, hits mostly inhibitors; further: potency means the concentration at half of the fitted maximal effect; on the % scale 0 is the no-effect control and ±100 the full control effect; nearly all actives have a fitted effect of over 55% in size
#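 Cell growth measured by CellTiter-Glo luminescence after a minimum 48 h, 37 C compound exposure with 20 nM CPT in Tdp1-knockout DT40 cells stably expressing hTDP1, seeded 400/well; qHTS titration format.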
# TGFb SMAD3 inh: blocks TGF-b signaling | HepG2 CAGA-GFP TGF-b/SMAD3 reporter, GFP fluorescence, 18 h; TGF-beta stimulated, 500 pg/mL final | Potency, µM (top dose mostly 46.1 µM), for the others: at the top dose activity, negative = inhibition, most hits filed as inhibitors | actives 1.2% (n = 410,000); further: potency means the concentration at half of the fitted maximal effect; on the % scale 0 is the no-effect control and ±100 the full control effect; nearly all actives have a fitted effect of over 65% in size
#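 Per well, imaged GFP fluorescence of HEPG2 CAGA-GFP cells gives the signal; cells get compound, then TGF-beta (500 pg/mL final), 18 h at 37 degrees C; %Activity versus -TGF-beta and +DMSO controls.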
# TDP1 cell noCPT: qHTS for Inhibitors of human tyrosyl-DNA phosphodiesterase 1 (TDP1): qHTS in cells in absence of CPT. actives 15% (n = 420,000). Potency, µM (top dose mostly 46.2 µM), for inactives: top-dose activity change, negative = growth inhibition, usual class: inhibitors. DT40 Tdp1-/- hTDP1 cells, no CPT, ATP luminescence, 48 h; further: potency means the concentration at half of the fitted maximal effect; on the % scale 0 is the no-effect control and ±100 the full control effect; nearly all actives have a fitted effect of over 55% in size
#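 A cellular qHTS used chicken DT40 cells lacking endogenous Tdp1 but carrying stably transfected human TDP1. Compounds were applied without camptothecin, and cell growth kinetics were judged by ATP-dependent luminescence after ≥48 hr.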
# Active calls of the source: *; ? = inconclusive; . = no result shown; ! = not confirmed by another sample; [ ] = dose if it differs, or a comment. Only some compounds are listed: those with a hit (about 19% of all), similar ones and a draw of the others. Unless noted, the call rests on the fitted dose curve; in most records, active means well fitted curve in the direction sought with a large enough effect; inconclusive means small, poorly fitted or top-dose-only effect, or another doubt; inactive means no such curve, though single readings can be large; an effect the other way counts as inactive or inconclusive.
SMILES,HepG2 viability,TDP1 block,IL1B secr inh,DT40 TDP1 CPT,TGFb SMAD3 inh,TDP1 cell noCPT
CCCCn1c(-c2cccc(Br)c2)nc2cc3[nH]c(=O)c(C(C)C)nc3cc21,-2%,.,-52*,18µM*,?,26µM*
Cn1cc(CNCCCn2ncc3ccccc32)c(-c2ccccc2F)n1,-1%,0%,-27,?,-4%,?
CN(C(=O)c1ccc(-c2nn(C)c(=O)c3ccccc23)cc1)C1CCCCC1,-2%,.,?,13µM*,-1%,16µM*
CCCCOC(=O)c1ccc(NC(=O)c2ccc3c(c2)CCN3S(=O)(=O)c2ccccc2)cc1,-11%,-7%,.,5.8µM*,-1%,7.3µM*
COc1ccc(C2CC(=O)N(CC(=O)Nc3ccc(C(C)=O)cc3)c3ccccc3S2)cc1OC (stereo not given),-37%,1%,.,.,-3%,.
O=C(Nc1cccnc1)c1ccc(-c2ccccc2)cc1,-5%,0%,-5,-11%,-19%,?
CCOc1cccc(/C=N/NC(=O)C2CCCC2)c1O,-37%,2%,179,?,?,?
Cn1nc(C(=O)Nc2ccccc2N2CCOCC2)ccc1=O,-3%,0%,1,-29%,-8%,?
COc1cc(CN2CCCC(C(=O)c3ccc(C(C)(C)C)cc3)C2)cc(OC)c1O (stereo not given),-29%,.,-79*,?,0%,?
O=c1cc(C(F)(F)F)[nH]c2c(OC(F)(F)F)cccc12,-61%,0%,-59*,-19%,?,?
O=C(Nc1cc(Cl)ccc1-n1cncn1)c1ccc([N+](=O)[O-])s1,-102%,8%,23,7.3µM*,?,?
Clc1cccc(Cl)c1/C=C/c1ccn[nH]1,-34%,.,-2,18µM*,-13%,10µM*
COc1ccc(NC(=O)Cn2c(=O)n(CCc3ccccc3)c(=O)c3sc4ccccc4c32)cc1,-7%,4%,.,-13%,?,-2%
Cc1ccc(-c2cc(NC(=O)C(C)Oc3ccc(C)c(C)c3)on2)cc1 (stereo not given),-29%,2%,.,?,?,?
COC(=O)c1ccc2nc(NC(=O)CCS(=O)(=O)c3ccccc3)sc2c1,2%,2%,15,8.2µM*,?,9.2µM*
Cc1ccccc1OCCNc1cc(N2CCCCC2)ccc1[N+](=O)[O-],-7%,10%,-17,21µM*,-12%,?
O=c1ccc2ccccc2[nH]1,.,10%,.,.,.,.
CCOc1ccccc1N1CCN(C(=O)NCc2ccc(Cl)cc2)CC1,-23%,8%,-63*,-26%,-4%,?
Cc1ccccc1NS(=O)(=O)c1ccc2oc(=O)ccc2c1,1%,.,6,-25%,-1%,2%
CCc1nc2nc(C)cc(Nc3ccc(Br)cc3F)n2n1,-13%,5%,.,16µM*,-27%,?
CCOC(=O)C1=CCC(c2ccccc2)N(S(=O)(=O)c2ccc(C)cc2)[C@H]1CC (stereo not given in full),.,.,10,21µM*,.,16µM*
CCOc1ccccc1NC(=O)CN(c1ccc(Cl)cc1)S(C)(=O)=O,9%,1%,-11,?,-16%,?
COc1cc2oc(=O)cc(CN3CCN(c4ccccc4F)CC3)c2cc1Cl,-34%,.,14,?,?,?
O=C(Nc1cccc(-c2ccc3nncn3n2)c1)c1ccco1,5%,4%,23,?,-1%,?
CCOC(=O)Nc1cc(=O)c2ccccc2o1,5%,1%,23,8.2µM*,5%,13µM*
SMILES,HepG2 viability,TDP1 block,IL1B secr inh,DT40 TDP1 CPT,TGFb SMAD3 inh,TDP1 cell noCPT
Cc1ccc(-n2c(C)nc3c(cnn3-c3ccc(F)cc3)c2=O)cc1,-28%,3%,26,18µM*,-8%,15µM*
Cc1nc2sc(C#N)c(N)c2c2c1CCCC2,1%,-6%,-2,-30%,?,?
NC(Cc1ccc(Cl)cc1)c1csc(NC(=O)Nc2ccccc2-c2ccccc2)n1 (stereo not given),-101%,.,?,13µM*,?,12µM*
CCCCCCCCCCCCCCCC[n+]1cccc(C(=O)N(CC)CC)c1,13µM*!,-5%,-63*,2.9µM*,?,2.6µM*
Cc1cccc(C)c1NC(=O)CNC(=O)CCCc1c[nH]c2ccccc12,-1%,.,-9,?,0%,?
COc1cccc(/C=N/Nc2nc(N3CCCC3)nc(N3CCCC3)n2)c1O,1%,9%,-100*,?,-20%,21µM*
COc1cccc(N2CCN(S(=O)(=O)c3ccc(-c4cc(C(F)(F)F)on4)s3)CC2)c1,-3%,-5%,.,-11%,-19%,-17%
Brc1ccc(CSc2ccc3nnc(-c4cccnc4)n3n2)cc1,-20%,0%,-21,?,7%,21µM*
CC(C)CC(NC(=O)C(NC(=O)C(Cc1ccc(OCc2ccccc2)cc1)NC(=O)OC(C)(C)C)C(C)C)C(N)=O (stereo not given),-49%,3%,22,?,-6%,16µM*
CC1CCN(C(=O)CCNS(=O)(=O)c2ccc(Cl)cc2)CC1,-1%,6%,-1,0%,-22%,-9%
CCCCN1CC(COCc2ccccc2)Oc2cccc(OCc3ccc(OC)cc3)c2S1(=O)=O (stereo not given),2%,.,15,5.8µM*,6%,4.1µM*
COc1ccc(CC(=O)Nc2cc(S(=O)(=O)N3CCOCC3)ccc2N2CCCC2)cc1,-4%,.,13,1%,0%,-13%
CCCn1c(C)nc2c(NCCCN(CC)CC)nc(C)nc21,.,8%,.,.,.,.
Cc1nc(-c2ccc(S(=O)(=O)N(C)Cc3ccccc3)cc2)co1,-18%,0%,.,26µM*,-9%,21µM*
COc1ccc(CCN(C)C(=O)COc2cccc(-n3cnnn3)c2)cc1OC,9%,2%,46,11%,11%,-3%
COc1ccc(S(=O)(=O)Nc2ccc(F)cc2)cc1N(C)S(=O)(=O)c1ccc(Cl)cc1,7%,2%,-94*,?,?,?

# Compound activity deposited in PubChem by National Center for Advancing Translational Sciences (NCATS).
